# PubChem BioAssay AID999 (SRMLSC, 2007)
# The source made the active and inactive calls.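 The calls were made as follows: active = viability at or below 21.59%, 3 SD under the median of tested compounds; inactive = the rest.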
# Test: growth suppression of PTEN-null HCT116 cells, cell-based, validation, diverse DP compound set (AID 999);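 also: 100% = median luminescence of untreated cell control wells and 0% = no signal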
# Conditions: CellTiter-Glo, 60 h, at 10 µM, stronger effect = lower value
row,SMILES,viability
1,CN(C)c1ccc(/C=C2\C(=O)Nc3ccccc32)cc1,86.2% (inactive)
2,COc1ccc2nc(S(=O)Cc3ncc(C)c(OC)c3C)[nH]c2c1 (centres undefined),92.7% (inactive)
3,NCC(=O)N[C@@H](CCCN=C(N)N)C(=O)NCC(=O)N[C@@H](CC(=O)O)C(=O)N[C@@H](CC(N)=O)C(=O)N1CC[C@@H](C(=O)O)C1,98% (inactive)
4,CCC[C@@H]1C[C@@H](C(=O)NC(C(C)Cl)[C@H]2O[C@H](SC)[C@H](O)[C@@H](O)[C@H]2O)N(C)C1 (some centres undefined),100% (inactive)
5,COc1ccc(Cl)cc1C(=O)NCCc1ccc(S(=O)(=O)NC(=O)NC2CCCCC2)cc1,107% (inactive)
6,C/C(=C\CNc1ncnc2c1ncn2[C@@H]1O[C@H](CO)[C@@H](O)[C@H]1O)CO,91.5% (inactive)
7,C[C@@H]1C[C@@H]([C@@H](C)CC2CC(=O)NC(=O)C2)C(=O)[C@@H](C)C1,30.2% (inactive)
8,C=CCc1ccc(O)c(-c2cc(CC=C)ccc2O)c1,98.7% (inactive)
9,COc1ccc(CCN(C)CCCN2CCc3cc(OC)c(OC)cc3CC2=O)cc1OC,97.1% (inactive)
10,CC1COC2=C1C(=O)C(=O)c1c2ccc2c1CCCC2(C)C (centres undefined),17.8% (active)
11,COc1cc(Cc2cnc(N)nc2N)cc(OC)c1OC,102% (inactive)
12,O=c1[nH]c(=O)n(C2CCCO2)cc1F (centres undefined),101% (inactive)
13,C[C@@H]1C(=O)O[C@@H]2CC34C5CC(C(C)(C)C)[C@]36C(O)C(=O)O[C@@H]6O[C@@]4(C(=O)O5)[C@@]12O (some centres undefined),53.4% (inactive)
14,COc1ccc(-c2cc(C(=O)O)no2)cc1,97.7% (inactive)
